KCNQ2 block: inhibitors of rat KCNQ2 potassium channel. CHO-K1 KCNQ2, FluxOR thallium flux, 20 min; hits give low values. O88943. B-score at 10 µM. 1.1% of 310,000 active;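 active = fluorescence ratio B-score at most minus 3 library SDs, with starting brightness B-score within 2 library SDs, cut at about -5.5 in these data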
Target sequence (O88943 whole entry, looked up): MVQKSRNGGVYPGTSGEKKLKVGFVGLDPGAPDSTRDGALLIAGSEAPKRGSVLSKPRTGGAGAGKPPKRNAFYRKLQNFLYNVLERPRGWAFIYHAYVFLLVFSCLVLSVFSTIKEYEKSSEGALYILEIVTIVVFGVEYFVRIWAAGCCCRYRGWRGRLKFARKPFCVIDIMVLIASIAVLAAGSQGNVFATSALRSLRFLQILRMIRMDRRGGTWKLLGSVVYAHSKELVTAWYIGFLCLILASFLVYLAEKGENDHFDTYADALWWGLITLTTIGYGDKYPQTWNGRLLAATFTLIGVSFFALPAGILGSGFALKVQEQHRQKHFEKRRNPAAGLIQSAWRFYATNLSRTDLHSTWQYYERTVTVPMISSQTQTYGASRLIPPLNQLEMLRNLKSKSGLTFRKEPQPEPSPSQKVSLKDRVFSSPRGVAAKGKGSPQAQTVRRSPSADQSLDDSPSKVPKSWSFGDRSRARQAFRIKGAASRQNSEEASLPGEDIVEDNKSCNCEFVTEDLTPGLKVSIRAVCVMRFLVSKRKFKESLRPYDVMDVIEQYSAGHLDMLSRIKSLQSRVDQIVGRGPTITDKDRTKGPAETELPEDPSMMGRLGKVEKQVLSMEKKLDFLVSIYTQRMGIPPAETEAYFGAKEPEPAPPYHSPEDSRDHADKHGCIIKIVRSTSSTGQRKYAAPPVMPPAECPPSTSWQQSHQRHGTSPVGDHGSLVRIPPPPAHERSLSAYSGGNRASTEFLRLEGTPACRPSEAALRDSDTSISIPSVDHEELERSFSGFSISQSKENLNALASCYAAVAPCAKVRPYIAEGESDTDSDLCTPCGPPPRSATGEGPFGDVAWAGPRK
KCNQ2 enhance: enhances the rat KCNQ2 potassium channel; AID 2239; CHO-K1 KCNQ2, FluxOR thallium flux fluorescence; hits give high values; 0.54% of 310,000 active; O88943; B-score at 10 µM;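 active = fluorescence ratio B-score at least 3 SD of library B-scores, with initial fluorescence B-score within 3 of them, cut at about 5.3 in these data; same plate scores as AID 2156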;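 note: B-score of peak minus minimum over baseline fluorescence ratio after K+ and Tl+ stimulus; positive B-score means potentiation of KCNQ2 with more thallium influx and brighter signal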
Starred values were filed as active, the others as inactive; i = inactive; x = no result shown. Compounds with a hit are over-represented: about 1.6% of the library has one in this group of screens.

SMILES	KCNQ2 block	KCNQ2 enhance
COc1ccccc1Nc1nc(NCCO)c2ccccc2n1	i	0.03
COC(=O)CCNC(=O)c1nn(Cc2ccccc2)c(=O)c2ccccc12	i	x
CCN1CCN(Cc2ccc(NC(=O)c3ccc(C)c(NC(=O)C(=O)c4c[nH]c5ccccc45)c3)cc2C(F)(F)F)CC1	-7.83*	-7.83
C=CCSc1cc(C)nc2c(-c3ccccc3)c(C)nn12	i	x
O=C(OCC(=O)c1c[nH]c2ccccc12)c1cccc(S(=O)(=O)N2CCCCCC2)c1	i	8.85*
COc1ccc(C(=O)CCc2ccccc2)cc1	i	x
C=CCN1C(=O)N/C(=C/c2ccc(C)o2)C1=O	i	0.07
C1CN(CCN2CCOCC2)CCN1	i	0.76
CC(=O)C(C)n1c(CN2CCN(C(=O)c3ccco3)CC2)nc2c1c(=O)n(C)c(=O)n2C (centres undefined)	i	x
C=CCSc1nc2ccccc2c(=O)n1C1CCOC(C)(C)C1 (centres undefined)	-6.04*	-6.04
CC(=N\Nc1ccccc1)/C(=N/O)C(=O)Nc1ccccc1	-6.05*	-6.05
CC(C)(C)NC(=O)Cn1c(Cl)nc2ccccc21	i	x
O=C(CCN1CCC(c2ccccc2)C1)c1ccc2c(c1)OCCO2 (centres undefined)	-6.16*	-6.16
COc1ccc(/C(N)=N/OC(=O)Cc2cccs2)cc1OC	i	3.18
CCC(=Nc1ccccc1OC)C1=C(O)CC(c2ccccc2)CC1=O (centres undefined)	-5.76*	-5.76
CCOC(=O)c1sc(=S)n(C)c1NC(=O)c1ccccc1	i	x
CCn1cnc2sc(C(=O)Nc3ccccc3OC)c(C)c2c1=O	i	x
COc1cccc(-n2nnnc2S(C)(=O)=O)c1	-7.78*	-7.78
O=C(CCNc1ccc(F)cc1)c1cccc([N+](=O)[O-])c1	i	x
CSc1cccc(NC(=O)CNS(=O)(=O)c2ccccc2)c1	i	x
Cc1cc(C)cc(NS(=O)(=O)c2ccc(NC(=O)C3CCCCC3C(=O)O)cc2)c1 (centres undefined)	i	0.52
Clc1cccc(NCc2nnc(SCc3ccccc3Cl)o2)c1	i	x
CC1CC(C)CN(C(=O)C(Cc2ccccc2)n2cccc2)C1 (centres undefined)	-6.45*	-6.45
COc1ccccc1CCNC(=O)C1CCC(=O)N(C2CCCCCC2)C1 (centres undefined)	i	1.53
CC(C)C(=O)Nc1ccc(C(=O)NNC(=S)NC(=O)c2ccco2)cc1	i	0.26
SMILES	KCNQ2 block	KCNQ2 enhance
OCCNCCNCc1ccccc1OCc1ccccc1	i	x
COc1cccc(C(=O)C(C#N)=C(SC)SC)c1	i	x
O=C(NN=C1c2ccccc2-c2ccccc21)c1cccc(Br)c1	i	17.1*
CN(C)C(=O)c1cc(Cl)ccc1Sc1cc(Cl)ccc1Cl	i	x
CCc1ccc([C@@H]2C[C@H]3CN(Cc4ccccc4OC)C(=O)[C@]34CCCN24)cc1	i	x
C=CCn1c(COc2ccccc2)nnc1SCC(=O)N/N=C/c1cc(Cl)ccc1O	-6.37*	-6.37
C=CCOc1c(Br)cc(CNc2ccc3[nH]c(=O)[nH]c3c2)cc1OCC	i	0.68
Cc1sc2nc(SCc3ccccc3)n(Cc3ccco3)c(=O)c2c1C	i	x
O=C(c1ccccc1F)c1cc2c(cc1[N+](=O)[O-])OCCO2	i	x
C=C(C)c1cccc(C(C)(C)NC(=O)Nc2nnc(C(C)C)s2)c1	-7.84*	-7.84
CNC(=O)c1sccc1SCc1ccc(Cl)cc1Cl	i	x
Cc1cc(C)n(CC(O)COc2ccccc2C(=O)Nc2ccccc2)n1 (centres undefined)	-6.64*	-6.64
CC(C)(C)C(=O)N/C(N)=N/c1nc2ccccc2o1	i	x
CC(c1ccco1)N(C(=O)C12CC3(C)CC(C)(CC(C)(C3)C1)C2)c1ccccn1 (centres undefined)	-6.27*	-6.27
Cc1ccc(SCc2nc(N)nc(Nc3ccccc3C)n2)cc1C	i	6.73*
CCn1c(SCC(=O)NC2CC2)nnc1-c1ccc(F)cc1	i	0.66
COc1ccc(C2CC(c3cccs3)=Nc3ccccc3S2)cc1 (centres undefined)	-5.96*	-5.96
Cc1ccc(C(=O)NCC(c2ccco2)N2CCc3ccccc32)cc1C (centres undefined)	-6.19*	-6.19
Cc1nn(C(C)C(=O)NCCCN2CCCCCC2)c(=O)c2c1sc1ccccc12 (centres undefined)	i	x
O=C(/C=C/c1cccs1)c1cc(Br)ccc1OC(=O)N1CCOCC1	-6.81*	-6.81
CCC(OCC(O)CN1CCCCC1)c1ccccc1 (centres undefined)	i	0.83
Nc1nc(NCc2ccco2)nc(Nc2cccc(F)c2)c1[N+](=O)[O-]	i	1.46
CN(C)c1cc[n+](CC(=O)c2ccc(-c3ccccc3)cc2)cc1	i	x
O=C(c1cc([N+](=O)[O-])ccc1Cl)N1c2ccccc2Sc2ccccc21	i	x
Cc1cc(Cl)ccc1OCC(=O)N/N=C/c1ccncc1	i	0.55
SMILES	KCNQ2 block	KCNQ2 enhance
CCCCCC[N+](C)(C)CCSSCC[N+](C)(C)CCCCCC	i	0.45
C=CCOc1c(Cl)cc(C(=S)N2CCCC2)cc1OCC	i	x
COc1cccc(C(=O)NNC(=O)C(=O)Nc2ccc(C)c(Cl)c2)c1	i	4.94
COc1ccccc1OCC(=O)N(Cc1nc(-c2ccc(Cl)cc2)no1)C(C)C	i	x
CCC(=O)N(Cc1ccco1)c1nc(-c2ccc(OC)cc2)cs1	i	x
COc1c(C(=O)Nc2ccccc2N2CCOCC2)cc2ccccc2c1Br	-7.47*	-7.47
COc1cc2c(cc1OC)C(c1ccc(-c3ccc(Cl)c(Cl)c3)o1)=NCC2	-8.83*	-8.83
Cc1cc(Br)c(NC(=O)c2c(-c3c(Cl)cccc3Cl)noc2C)c(Br)c1	i	x
CCC(C(=O)N/N=C(\C)c1cccnc1)c1ccccc1 (centres undefined)	i	0.44
O=C(Cn1cncn1)N/N=C/c1ccccc1O	i	0.21
O=C(CNCc1ccccc1)Nc1ccccc1-c1ccccc1	i	x
COc1ccc(-c2cc(C(=O)N3CCCC3)c3ccccc3n2)cc1OC	i	0.4
CCCCCCCCCNC(=O)[C@H](NC(=O)COc1ccccc1)[C@@H]1NC(C(=O)OC)C(C)(C)S1 (some centres undefined)	-6.33*	-6.33
CC(C)(C)c1ccc(CN(Cc2ccccc2)C(c2ccccn2)c2nnnn2C(C)(C)C)cc1 (centres undefined)	-9.41*	-9.41
COC(=O)C1=NN(c2cccc(C)c2)C2C(=O)N(c3ccccc3OC)C(=O)C12 (centres undefined)	i	0.25
C=CCSc1nc2ccccc2c(=O)n1Cc1ccccc1	-5.66*	-5.66

Bioassay records from PubChem.
